Seven molecules from PubChem BioAssay (Tox21) can be followed below.

Several values for one entry are separate records, joined by “and”; a condition that tells them apart may be missing. Identical values can stand only once. Values without a mark were called inactive. Records with an inconclusive call do not appear. Activity calls are given as the source filed them. Unless noted, the call rests on the fitted dose curve.

Test [1] can be described thus: Nuclear factor erythroid 2-related factor 2/antioxidant responsive element (Nrf2/ARE) small molecule agonists: qHTS cell viability counter screen in human keratinocytes (AID 1919968; active means well fitted curve in the direction sought with a large enough effect in the repeat runs; an effect the other way counts as inactive or inconclusive; further: nearly all actives have a fitted effect of over 55% in size; further: potency means the concentration at half of the fitted maximal effect). The method, boiled down: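 CellTiter-Fluor fluorescence, read 1 h after reagent, gave viability in the same wells as the ARE-luciferase assay. KeratinoSens cells (1,500/well) had 23 h compound exposure at 37 C/5% CO2 following 5 h plating.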
In general terms: In qHTS, concentration-response curves come from the screen itself.

Test [2] can be described thus: Nuclear factor erythroid 2-related factor 2/antioxidant responsive element (Nrf2/ARE) small molecule agonists: luciferase reporter gene qHTS assay in human keratinocytes (AID 1919969). Further: nearly all actives have a fitted effect of over 35% in size. Further: potency means the concentration at half of the fitted maximal effect.
The target of test [3] is Gonadotropin-releasing hormone receptor (Homo sapiens) (UniProt P30968). The test is described as follows: Human gonadotropin-releasing hormone receptor (GnRHR) small molecule agonists, calcium flux assay in GnRHR-HEK293 cells (AID 1920063). Further: nearly all actives have a fitted effect of over 35% in size. The method, boiled down: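 Agonist mode: compounds at 15 concentrations, in triplicate, went onto calcium dye-loaded GnRHR-HEK293 cells. Intracellular calcium was then followed as 480/540 nm fluorescence at 1 s intervals over 3 min.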
Sequence of Gonadotropin-releasing hormone receptor (Homo sapiens) (P30968 whole entry, looked up): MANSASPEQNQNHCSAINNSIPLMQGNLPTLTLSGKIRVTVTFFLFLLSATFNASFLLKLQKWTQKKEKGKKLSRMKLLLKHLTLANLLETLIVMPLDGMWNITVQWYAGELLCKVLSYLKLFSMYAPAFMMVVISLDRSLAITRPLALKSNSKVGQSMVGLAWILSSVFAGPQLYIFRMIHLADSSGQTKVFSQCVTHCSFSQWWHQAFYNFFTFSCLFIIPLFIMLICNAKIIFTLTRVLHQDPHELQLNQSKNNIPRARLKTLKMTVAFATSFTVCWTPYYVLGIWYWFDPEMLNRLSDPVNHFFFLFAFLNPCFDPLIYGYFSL
On the technique in general: A change in cytosolic calcium serves as a functional read-out for many receptors and channels.

Test [4] concerns the target KiSS-1 receptor (Homo sapiens) (UniProt Q969F8). The test can be described thus: Human kisspeptin (KISS1R) small molecule agonists, calcium flux assay in KISS1R-HEK293 cells (AID 1920064; active means well fitted curve in the direction sought with a large enough effect in the repeat runs; an effect the other way counts as inactive or inconclusive). The method, boiled down:
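Agonist mode: intracellular calcium rise tracked at 1 s intervals over 3 min (480/540 nm) immediately after compound addition to dye-loaded KISS1R-HEK293 stable cells. Each compound tested at 15 concentrations in triplicate.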

The nature of test [5]: G protein-coupled receptor (GPCR) small molecule agonists, calcium flux assay: HEK293 wild type cell line counter screen (AID 1920065). In short, it runs like this:
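Calcium flux counter screen: compound added in agonist mode at 15 concentrations in triplicate to dye-loaded parental HEK293 cells. Fluorescence (480/540) read kinetically for 3 min; ATP served as positive control.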

The nature of test [6]: p53 small molecule agonists, cell-based qHTS assay with human liver microsomes (AID 1963577).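 Further: p53 response element beta-lactamase reporter cells with liver microsomes plus NADPH.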 The method, boiled down:
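HLM-supplemented p53RE-bla reporter assay: 16 h compound exposure at 37 C, microsomes and NADPH each 0.5 mg/mL final, read by fluorescence intensity.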

A short description of test [7]: p53 small molecule agonists, cell-based qHTS assay with rat liver microsomes (AID 1963578). The method, boiled down:
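Quantitative HTS of the Tox21 10K library: p53RE-bla cells, rat liver microsomes plus NADPH at 0.5 mg/mL final each, 16 h at 37 C, beta-lactamase fluorescence detection.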

The nature of test [8]: p53 small molecule agonists, cell-based qHTS assay with human liver microsomes: qHTS cell viability counter screen (AID 1963579). Further: nearly all actives have a fitted effect of over 45% in size. Further: potency means the concentration at half of the fitted maximal effect. In short, it runs like this:
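Viability of p53RE-bla cells is measured as CellTiter-Glo luminescence following a 16 h, 37 C incubation with compound, liver microsomes from human donors and NADPH.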

The nature of test [9]: p53 small molecule agonists, cell-based qHTS assay with rat liver microsomes: qHTS cell viability counter screen (AID 1963580). Further: nearly all actives have a fitted effect of over 45% in size. In short, it runs like this: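 Rat liver microsome (0.5 mg/mL final) and NADPH (0.5 mg/mL final) co-incubation with compounds for 16 h at 37 C on HCT-116 p53RE-bla cells; cytotoxicity taken from intracellular ATP luminescence.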
The nature of test [10]: p53 small molecule agonists, cell-based qHTS assay (AID 1963582; active means well fitted activation curve with a large enough effect in the signal ratio in the repeat runs, not every such curve was filed as active; the % refers to the signal ratio; further: potency means the concentration at half of the fitted maximal effect). The method, boiled down: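 Read-out is beta-lactamase FRET fluorescence after 2 h at room temperature with LiveBLAzer B/G substrate. p53 response element-bla cells were treated 16 h at 37 C with compounds in DMSO, added 5 h after seeding.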
Test [11] deals with 5-hydroxytryptamine receptor 2A (Homo sapiens) (UniProt P28223). The test can be described thus: 5-hydroxytryptamine receptor 2A (HTR2A) small molecule antagonists, cell-based qHTS assay (AID 1963586). Further: nearly all actives have a fitted effect of over 45% in size. In short, it runs like this:
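CHO cells stably expressing human HTR2A were plated for 18 h at 37 C, then loaded with calcium dye for 1 h. Compounds were preincubated 5 min at room temperature before DOI (4 nM solution) was added. Kinetic fluorescence was read for 3 min.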

Test [12] shares this target. The test is described as follows: 5-hydroxytryptamine receptor 2A (HTR2A) small molecule agonists, cell-based qHTS assay (AID 1963587). Further: nearly all actives have a fitted effect of over 30% in size. In short, it runs like this: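 Kinetic calcium-flux fluorescence (2 min, 1 sec intervals) after compound addition in agonist mode. HTR2A-CHO cells were cultured 18 h, then dye-loaded 1 h at 37 C.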
Test [13] concerns the target Muscarinic acetylcholine receptor M1 (Homo sapiens) (UniProt P11229). The test is described as follows: Cholinergic receptor muscarinic 1 (CHRM1) small molecule antagonists, cell-based qHTS assay (AID 1963588). Further: nearly all actives have a fitted effect of over 40% in size. The method, boiled down: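 Compounds were tested at 15 concentrations in three independent runs. Dye-loaded CHRM1-CHO cells were exposed 5 min at room temperature before stimulation by acetylcholine added at 50nM. Intracellular calcium was read kinetically on FDSS for 3 min.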

Test [14] has the same target. The test is described as follows: Cholinergic receptor muscarinic 1 (CHRM1) small molecule agonists, cell-based qHTS assay (AID 1963589). Further: nearly all actives have a fitted effect of over 35% in size. In short, it runs like this:
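Agonist-mode calcium-flux screen: compounds at 15 concentrations, three independent runs, were pin-transferred onto dye-loaded human CHRM1-CHO cells. Fluorescence was then recorded kinetically every second over minutes.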

A short description of test [15]: cAMP Responsive Elements (CRE) small molecule agonists, cell-based qHTS assay (AID 1963590). The method, boiled down:
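Agonist mode: compound added to CRE-bla HEK 293T cells (2,000/well, 18 h after plating) for 3 h at 37 C/5% CO2. Reporter activity detected via FRET beta-lactamase substrate, 2 h room-temperature loading.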

Test [16] is described as follows: cAMP Responsive Elements (CRE) small molecule antagonists, cell-based qHTS assay (AID 1963591; active means well fitted inhibition curve with a large enough effect in the signal ratio in the repeat runs, not every such curve was filed as active; the % refers to the signal ratio). The method, boiled down:
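Antagonist mode: compounds are added alongside the adenylyl cyclase activator NKH477 (0.25 uM final) to CRE-bla HEK293T cells for 3 h. LiveBLAzer FRET substrate, 2 h at room temperature, reports bla expression.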

Test [17] addresses Beta-2 adrenergic receptor (Homo sapiens) (UniProt P07550). The test is described as follows: Adrenergic beta2 receptor (ADRB2) small molecule antagonists, cell-based qHTS assay (AID 1963592). Further: series mostly up to about 92 µM; nearly all actives have a fitted effect of over 50% in size. In short, it runs like this: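 Assay format: CHO-ADRB2 cells, 18-20hr seeding at 37C/5% CO2, then compound plus 1nM isoproterenol agonist mix for 0.5hr RT. Homogeneous time-resolved fluorescence cAMP detection after 1hr, expressed as 665/615 nm ratio.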

For test [18], the target named is D(2) dopamine receptor (Homo sapiens) (UniProt P14416). The test is described as follows: Dopamine D2 receptor (DRD2) small molecule antagonists, cell-based qHTS assay (AID 1963595; active means well fitted inhibition curve with a large enough effect in the signal ratio in the repeat runs, with a control signal flat; the % refers to the signal ratio). In short, it runs like this:
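Cells were plated and grown for 24 h at 37 °C. Ro20-1724 (0.1 mM final) went in first, then compound for 10 min. NKH477 (200 nM) with quinpirole (12 nM) followed for 30 min at RT, then HTRF detection reagents for 1 h.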

Test [19] can be described thus: p53 small molecule agonists, cell-based qHTS assay: qHTS cell viability counter screen (AID 1963581). Further: nearly all actives have a fitted effect of over 45% in size. In short, it runs like this: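 Counter screen read by CellTiter-Glo luminescence (ATP content, 30 min at room temperature), run in the same wells as the beta-lactamase reporter read. HCT-116 p53RE-bla cells saw compounds for 16 h at 37 C.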
Test [20] has as its target D(2) dopamine receptor (Homo sapiens) (UniProt P14416). The test can be described thus: Dopamine D2 receptor (DRD2) small molecule agonists, cell-based qHTS assay (AID 1963594). Further: nearly all actives have a fitted effect of over 35% in size. In short, it runs like this:
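cAMP accumulation in DRD2-HEK293 cells measured by HTRF after 1 h detection; compounds added 10 min before NKH477 (200nM […]) forskolin-analogue stimulation, 30 min at room temperature, with Ro20-1724 present at 0.1 mM final.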
On the % scale 0 is the no-effect control and ±100 the full control effect.

Sequence of 5-hydroxytryptamine receptor 2A (Homo sapiens) (P28223 whole entry, looked up): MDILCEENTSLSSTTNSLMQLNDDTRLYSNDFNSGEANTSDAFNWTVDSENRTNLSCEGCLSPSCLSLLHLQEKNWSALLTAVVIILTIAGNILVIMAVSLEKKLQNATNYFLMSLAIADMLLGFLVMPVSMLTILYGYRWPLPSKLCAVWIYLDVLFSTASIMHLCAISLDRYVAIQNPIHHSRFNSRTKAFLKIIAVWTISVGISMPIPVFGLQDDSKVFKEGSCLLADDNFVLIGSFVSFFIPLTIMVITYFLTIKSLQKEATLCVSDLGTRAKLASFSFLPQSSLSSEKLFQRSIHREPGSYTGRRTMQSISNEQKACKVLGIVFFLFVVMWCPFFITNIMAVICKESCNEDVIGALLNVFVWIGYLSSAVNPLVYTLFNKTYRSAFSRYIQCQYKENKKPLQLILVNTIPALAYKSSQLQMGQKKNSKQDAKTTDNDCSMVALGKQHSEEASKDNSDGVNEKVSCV
Sequence of KiSS-1 receptor (Homo sapiens) (Q969F8 whole entry, looked up): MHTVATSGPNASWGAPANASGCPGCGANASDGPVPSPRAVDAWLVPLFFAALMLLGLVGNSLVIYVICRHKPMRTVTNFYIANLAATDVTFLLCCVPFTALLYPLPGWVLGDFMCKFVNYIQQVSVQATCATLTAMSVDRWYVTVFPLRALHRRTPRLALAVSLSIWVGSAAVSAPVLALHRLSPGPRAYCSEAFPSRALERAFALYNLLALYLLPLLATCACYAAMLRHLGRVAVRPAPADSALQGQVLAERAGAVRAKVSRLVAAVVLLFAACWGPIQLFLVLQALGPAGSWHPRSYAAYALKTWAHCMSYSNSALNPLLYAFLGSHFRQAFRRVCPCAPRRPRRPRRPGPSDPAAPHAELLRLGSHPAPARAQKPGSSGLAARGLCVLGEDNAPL
Sequence of D(2) dopamine receptor (Homo sapiens) (P14416 whole entry, looked up): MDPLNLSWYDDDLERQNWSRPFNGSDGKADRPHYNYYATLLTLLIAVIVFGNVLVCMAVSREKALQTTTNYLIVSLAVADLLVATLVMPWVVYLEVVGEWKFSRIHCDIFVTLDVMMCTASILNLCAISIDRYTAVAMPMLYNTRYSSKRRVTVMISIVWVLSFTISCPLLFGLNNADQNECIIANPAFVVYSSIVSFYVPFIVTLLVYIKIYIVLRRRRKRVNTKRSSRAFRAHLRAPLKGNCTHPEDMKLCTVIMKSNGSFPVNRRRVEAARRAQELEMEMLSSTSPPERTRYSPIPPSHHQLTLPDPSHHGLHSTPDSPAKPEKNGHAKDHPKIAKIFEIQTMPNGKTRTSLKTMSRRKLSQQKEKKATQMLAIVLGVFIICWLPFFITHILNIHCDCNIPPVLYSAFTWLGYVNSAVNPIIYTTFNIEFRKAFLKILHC
Sequence of Muscarinic acetylcholine receptor M1 (Homo sapiens) (P11229 whole entry, looked up): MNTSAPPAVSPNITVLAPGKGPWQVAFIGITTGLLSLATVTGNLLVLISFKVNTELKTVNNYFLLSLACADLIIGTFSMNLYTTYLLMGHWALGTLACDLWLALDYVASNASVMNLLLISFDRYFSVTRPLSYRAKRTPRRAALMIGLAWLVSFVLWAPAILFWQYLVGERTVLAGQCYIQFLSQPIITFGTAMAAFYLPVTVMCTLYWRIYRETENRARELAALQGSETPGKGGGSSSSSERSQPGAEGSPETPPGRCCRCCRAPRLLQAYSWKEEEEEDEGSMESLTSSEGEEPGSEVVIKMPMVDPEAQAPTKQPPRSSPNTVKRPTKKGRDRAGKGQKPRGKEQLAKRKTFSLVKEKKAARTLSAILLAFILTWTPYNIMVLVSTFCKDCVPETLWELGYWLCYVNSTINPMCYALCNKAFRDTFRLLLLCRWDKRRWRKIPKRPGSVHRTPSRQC
Sequence of Beta-2 adrenergic receptor (Homo sapiens) (P07550 whole entry, looked up): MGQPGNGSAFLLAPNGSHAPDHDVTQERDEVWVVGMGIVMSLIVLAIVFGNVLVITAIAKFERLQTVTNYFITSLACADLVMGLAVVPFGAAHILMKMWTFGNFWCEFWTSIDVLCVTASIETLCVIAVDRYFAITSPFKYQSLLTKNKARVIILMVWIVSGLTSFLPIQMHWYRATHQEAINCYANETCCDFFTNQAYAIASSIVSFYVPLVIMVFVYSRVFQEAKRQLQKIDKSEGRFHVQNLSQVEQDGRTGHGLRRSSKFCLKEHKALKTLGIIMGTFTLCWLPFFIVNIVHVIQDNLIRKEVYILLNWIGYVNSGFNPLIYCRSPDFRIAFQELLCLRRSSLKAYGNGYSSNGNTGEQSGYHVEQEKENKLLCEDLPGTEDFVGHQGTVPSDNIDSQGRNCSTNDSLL

For the molecule `Nc1cc([N+](=O)[O-])ccc1Cl`, the Potency entry in test [1], in [2], in test [3], in test [4], in test [5] and in [6] was “inactive” each time. Moreover, the Potency entry in test [7], in [8], in [9], in test [10], in test [11] and in test [12] was “inactive” each time. Also, the Potency result in test [13], in test [14], in test [15], in [16], in test [17] and in [18] was “inactive” throughout.
Consider `CC(CCO)CCc1ccccc1` (stereo not given), for which the Potency entry in test [1], in test [2], in [3], in test [4], in test [5] and in test [6] was “inactive” in each case. Besides, the Potency result in test [7], in [8], in test [19], in test [10], in test [11] and in test [12] was “inactive” each time. Moreover, the Potency result in test [13], in test [14], in test [16], in test [17], in test [20] and in test [18] was “inactive” each time.
As for `N[C@@H](CSSC[C@H](N)C(=O)O)C(=O)O`, the activity change, negative = cytotoxicity in test [1] was -0.627% [at 0.349 µM]; in [8], 1.19% [at 0.249 µM]; in [19] it was 0.512% [at 0.249 µM]. Further, the Potency in [2] was 376 nM (active). For the same molecule, the activity change in test [3] was 1.59% [at 0.217 µM, active compounds read high]. Further, the activation in test [4] is -0.737% [at 0.29 µM]; in test [5], -0.257% [at 0.217 µM]; in test [6] it was 0.648% [at 0.249 µM]; in [7] it was -1.5% [at 0.249 µM]; in test [10], 2.6% [at 0.249 µM]; in test [12], 4.74% [at 0.292 µM]. Further, the activation in test [14] is 1.52% [at 0.29 µM]; in [15], 0.0077% [at 0.349 µM]; in test [20] it was -4.71% [at 0.349 µM]. Besides, the activity, negative = inhibition was -6.07% [at 0.233 µM] in test [11] and 11.3% [at 0.232 µM] in [13]. Further, the activity change, negative = inhibition in test [16] was -2.16% [at 0.349 µM]; in test [17], 8.85% [at 0.349 µM].
Regarding `CC1(C)O[C@H]2CC(=O)OC[C@]23[C@H]2CC[C@@]4(C)[C@H](c5ccoc5)OC(=O)[C@H]5O[C@]54[C@]2(C)C(=O)C[C@@H]13`, the Potency result in [1], in [2], in [3], in [4], in test [5] and in test [6] was “inactive” each time. For the same molecule, the Potency entry in [7], in [8], in [19], in test [10], in test [11] and in [12] was “inactive” each time. Further, the Potency result in test [13], in test [14], in test [15], in [20] and in test [18] was “inactive” throughout.
As to `CC(=O)Nc1ncc([N+](=O)[O-])s1`, the Potency entry in [1], in test [2], in [3], in test [4], in test [5] and in [6] was “inactive” each time. Moreover, the Potency entry in [7], in [8], in [19], in test [10], in test [11] and in test [12] was “inactive” each time. For the same molecule, the Potency result in test [13], in [14], in [15], in [16], in test [17] and in test [20] was “inactive” in each case. Besides, in [18], the Potency entry is “inactive”.
Take `Oc1ccc(C(c2ccc(O)cc2)C(Cl)(Cl)Cl)cc1`: the Potency in [1] is 60.9 µM (active) and 54.5 µM (active); in test [2], 27300 nM (active). Moreover, the Potency result in test [3], in [4], in [5], in test [6], in test [7] and in test [8] was “inactive” in each case. Also, the Potency entry in test [9], in test [11], in [14], in test [16], in test [20] and in test [18] was “inactive” in each case.
For `CN(C)c1ccc2nc3ccc(=[N+](C)C)cc-3sc2c1`, the Potency in test [1] was 54.5 µM (active); in test [2], 10.4 µM (active) and 15.4 µM (active) and 13.3 µM (active); in [8], 8.14 µM (active); in test [10] it was 28.9 µM (active). Also, the Potency entry in [3], in [4], in [5], in test [6], in [7] and in [19] was “inactive” each time. The Potency result in test [11], in test [12], in test [13], in test [14], in [15] and in test [16] was “inactive” each time.
